# Laboratory results reported in PubChem BioAssay AID1159580 (chemical genetic matrix, 2015).
# Among all 5,500 compounds or so, about 2,000 (36%) were called active. Not shown: some 18% with an inconclusive outcome. This is one part of the list. Values without a mark were called inactive. Cut-off read from the data, not from the text of the source: active = normalized growth mostly below about 0.91 (no sharp cut-off); inconclusive = no clear call, values can overlap the other calls; inactive = mostly above about 0.92.
# Assay: chemical genetic growth profiling, strain panel (AID 1159580);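 note: tested at 20 µM; growth read once vehicle control cultures reached saturation at 30 °C; 1 = growth at the plate median or of vehicle wells; lower values mean less growth of the strain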
# Settings: S. cerevisiae deletion strains, growth OD
structure (smiles),measurement,setting,value
CC(=O)Oc1c2c(c3c(c1CC=C(C)C)O[C@]14C(=C[C@@H]5CC1C(C)(C)OC4(C/C=C(\C)C(=O)O)C5=O)C3=O)OC(C)(CCC=C(C)C)C=C2 (some centres not stated),normalized growth,"locus YAL021C, strain ccr4, active compounds read low",1
same,normalized growth,"locus YAL026C, strain drs2, active compounds read low",0.979
same,normalized growth,"locus YAL030W, strain snc1, active compounds read low",0.976
same,normalized growth,"locus YBL061C, strain skt5, active compounds read low",0.949
same,normalized growth,"locus YBR009C, strain hhf1, active compounds read low",0.958
same,normalized growth,"locus YBR023C, strain chs3, active compounds read low",0.964
same,normalized growth,"locus YBR171W, strain sec66, active compounds read low",0.974
same,normalized growth,"locus YBR231C, strain swc5, active compounds read low",0.94
same,normalized growth,"locus YBR279W, strain paf1, active compounds read low",0.961
same,normalized growth,"locus YCL011C, strain gbp2, active compounds read low",0.988
same,normalized growth,"locus YCL016C, strain dcc1, active compounds read low",0.987
same,normalized growth,"locus YCL061C, strain MRC1, active compounds read low",0.98
same,normalized growth,"locus YCL069W, strain vba3, active compounds read low",0.984
same,normalized growth,"locus YCR088W, strain abp1, active compounds read low",0.985
same,normalized growth,"locus YDL005C, strain med2, active compounds read low",0.968
same,normalized growth,"locus YDL040C, strain nat1, active compounds read low",0.977
same,normalized growth,"locus YDR001C, strain nth1, active compounds read low",0.985
same,normalized growth,"locus YDR069C, strain doa4, active compounds read low",0.977
same,normalized growth,"locus YDR137W, strain rgp1, active compounds read low",0.775 (active)
same,normalized growth,"locus YDR159W, strain sac3, active compounds read low",0.87
same,normalized growth,"locus YDR195W, strain ref2",1.01
same,normalized growth,"locus YDR297W, strain sur2, active compounds read low",0.959
same,normalized growth,"locus YDR334W, strain swr1, active compounds read low",0.976
same,normalized growth,"locus YDR335W, strain msn5, active compounds read low",0.997
same,normalized growth,"locus YDR392W, strain spt3, active compounds read low",0.547 (active)
same,normalized growth,"locus YEL003W, strain gim4, active compounds read low",0.96
same,normalized growth,"locus YEL037C, strain rad23, active compounds read low",0.995
same,normalized growth,"locus YEL061C, strain CIN8 (second series), active compounds read low",0.984
same,normalized growth,"locus YER015W, strain faa2, active compounds read low",0.973
same,normalized growth,"locus YER016W, strain bim1, active compounds read low",0.971
same,normalized growth,"locus YER111C, strain swi4, active compounds read low",0.981
same,normalized growth,"locus YER155C, strain BEM2 (second series), active compounds read low",0.922
same,normalized growth,"locus YFR010W, strain ubp6, active compounds read low",0.973
same,normalized growth,"locus YGL167C, strain pmr1, active compounds read low",0.973
same,normalized growth,"locus YGL173C, strain kem1, active compounds read low",0.939
same,normalized growth,"locus YGL227W, strain vid30, active compounds read low",0.981
same,normalized growth,"locus YGL240W, strain doc1, active compounds read low",0.951
same,normalized growth,"locus YGL253W, strain hxk2, active compounds read low",0.967
same,normalized growth,"locus YHR013C, strain ard1, active compounds read low",0.875
same,normalized growth,"locus YHR027C, strain rpn1, active compounds read low",0.98
same,normalized growth,"locus YHR142W, strain chs7, active compounds read low",0.991
same,normalized growth,"locus YJL092W, strain hpr5, active compounds read low",0.988
same,normalized growth,"locus YJL095W, strain BCK1 (second series), active compounds read low",0.971
same,normalized growth,"locus YJL115W, strain asf1, active compounds read low",0.982
same,normalized growth,"locus YJL129C, strain trk1, active compounds read low",0.89
same,normalized growth,"locus YJL154C, strain vps35, active compounds read low",0.992
same,normalized growth,"locus YJL164C, strain tpk1, active compounds read low",0.986
same,normalized growth,"locus YJL166W, strain qcr8, active compounds read low",0.937
same,normalized growth,"locus YJL187C, strain SWE1, active compounds read low",0.972
same,normalized growth,"locus YKL160W, strain elf1, active compounds read low",0.957
same,normalized growth,"locus YKR026C, strain gcn3, active compounds read low",0.983
same,normalized growth,"locus YKR091W, strain srl3, active compounds read low",0.984
same,normalized growth,"locus YLL001W, strain dnm1, active compounds read low",0.945
same,normalized growth,"locus YLL026W, active compounds read low",0.968
same,normalized growth,"locus YLL041C, strain sdh2, active compounds read low",0.983
same,normalized growth,"locus YLR027C, strain aat2, active compounds read low",0.948
same,normalized growth,"locus YLR221C, strain rsa3, active compounds read low",0.947
same,normalized growth,"locus YLR258W, strain gsy2, active compounds read low",0.994
same,normalized growth,"locus YLR262C, strain YPT6 (second series), active compounds read low",0.874
same,normalized growth,"locus YLR320W, strain mms22, active compounds read low",0.899
same,normalized growth,"locus YLR342W, strain FKS1, active compounds read low",0.963
same,normalized growth,"locus YLR357W, strain rsc2, active compounds read low",1.01
same,normalized growth,"locus YLR370C, strain arc18, active compounds read low",0.958
same,normalized growth,"locus YLR384C, strain iki3, active compounds read low",0.964
same,normalized growth,"locus YML120C, strain ndi1, active compounds read low",0.985
same,normalized growth,"locus YMR058W, strain fet3, active compounds read low",0.991
same,normalized growth,"locus YMR125W, strain sto1, active compounds read low",0.992
same,normalized growth,"locus YMR129W, active compounds read low",0.97
same,normalized growth,"locus YMR205C, strain PFK2, active compounds read low",0.878
same,normalized growth,"locus YMR231W, strain pep5, active compounds read low",0.984
same,normalized growth,"locus YNL071W, strain lat1, active compounds read low",0.878 (active)
same,normalized growth,"locus YNL209W, strain ssb2, active compounds read low",0.982
same,normalized growth,"locus YNL248C, strain rpa49, active compounds read low",0.973
same,normalized growth,"locus YNL322C, strain KRE1 (second series), active compounds read low",1
same,normalized growth,"locus YNR049C, strain mso1, active compounds read low",0.982
same,normalized growth,"locus YOR001W, strain rrp6, active compounds read low",0.915
same,normalized growth,"locus YOR070C, strain gyp1, active compounds read low",0.957
same,normalized growth,"locus YOR080W, strain dia2, active compounds read low",0.979
same,normalized growth,"locus YOR083W, strain WHI5, active compounds read low",0.99
same,normalized growth,"locus YOR106W, strain vam3, active compounds read low",0.98
same,normalized growth,"locus YOR265W, strain rbl2, active compounds read low",0.979
same,normalized growth,"locus YOR270C, strain vph1, active compounds read low",0.808
same,normalized growth,"locus YOR290C, strain snf2, active compounds read low",0.989
same,normalized growth,"locus YPL051W, strain arl3, active compounds read low",0.914 (active)
same,normalized growth,"locus YPL078C, strain atp4, active compounds read low",1.01
same,normalized growth,"locus YPL106C, strain sse1, active compounds read low",0.984
same,normalized growth,"locus YPL240C, strain hsp82, active compounds read low",0.984
